Bioassay records from PubChem BioAssay.
TDP1 cell noCPT: qHTS for Inhibitors of human tyrosyl-DNA phosphodiesterase 1 (TDP1): qHTS in cells in absence of CPT; DT40 Tdp1-/- hTDP1 cells, no CPT, ATP luminescence, 48 h; Potency, µM (doses to about 46.2 µM), most hits filed as inhibitors; 15% of 420,000 active; further: nearly all actives have a fitted effect of over 55% in size
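Growth of hTDP1-complemented DT40 Tdp1-knockout cells is measured by ATP luminescence after at least 48 hr compound exposure at 37 °C, with DMSO substituting for the 20 nM CPT used in the parallel screen.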
DT40 TDP1 CPT: DT40-hTDP1 cell growth loss with CPT | chicken DT40 Tdp1-/-;hTDP1 cells + 20 nM CPT, ATP luminescence, 48 h | Potency, µM (highest dose often 46.2 µM), most hits filed as inhibitors | 12% of 420,000 active | AID 686979; further: nearly all actives have a fitted effect of over 55% in size
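Chicken DT40 Tdp1-/- cells stably complemented with human TDP1 were seeded at 400 cells/well in medium containing 20 nM camptothecin, exposed to pin-transferred compounds, and grown at 37 °C for at least 48 hr. Viability was read as ATP luminescence.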
TDP1 inh: TDP1 (human) enzyme inhibition | recombinant TDP1, AlphaScreen DNA substrate cleavage | Potency, µM (series often up to 130 µM), most hits filed as inhibitors | 0.28% of 350,000 active; further: nearly all actives have a fitted effect of over 40% in size
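Enzyme-compound mixtures sat 15 min at room temperature, followed by a 5 min reaction with 15 nM final substrate and 10 min with AlphaScreen beads. Recombinant human Tdp1 was used at 1 nM final.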
RORgamma inh: inhibitors of mouse ROR gamma transcriptional activity; P51450; Drosophila S2 Gal4-RORgamma UAS-luciferase reporter, 20 h; Potency, µM (highest dose often 53.6 µM), hits mostly inhibitors; 5.4% of 310,000 active; further: nearly all actives have a fitted effect of over 60% in size
Target sequence (P51450 whole entry, looked up, the tested form may be a part): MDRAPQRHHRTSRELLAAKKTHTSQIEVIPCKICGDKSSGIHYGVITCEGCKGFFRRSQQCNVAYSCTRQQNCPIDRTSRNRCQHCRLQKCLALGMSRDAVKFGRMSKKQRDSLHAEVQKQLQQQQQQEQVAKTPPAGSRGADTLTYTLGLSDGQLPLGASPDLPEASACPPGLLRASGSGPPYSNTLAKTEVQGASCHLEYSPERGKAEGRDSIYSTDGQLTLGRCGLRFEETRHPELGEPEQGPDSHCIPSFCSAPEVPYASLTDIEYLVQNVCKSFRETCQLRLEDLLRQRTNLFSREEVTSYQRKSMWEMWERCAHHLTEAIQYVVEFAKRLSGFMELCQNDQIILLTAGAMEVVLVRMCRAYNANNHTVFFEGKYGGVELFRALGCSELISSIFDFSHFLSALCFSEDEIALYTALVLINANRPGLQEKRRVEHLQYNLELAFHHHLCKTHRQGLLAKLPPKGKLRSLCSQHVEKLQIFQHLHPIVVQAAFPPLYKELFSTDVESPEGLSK
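Stably transfected Drosophila Schneider cells are the test system, with ROR gamma fused to Gal4 and luciferase under UAS control; luminescence is read after 20 hr of 700 uM copper sulfate induction at ambient temperature.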
VP16 counter: counter-screen for ROR gamma inhibitors: Gal4-VP16 reporter; AID 2546; 3.5% of 310,000 active; Potency, µM (highest dose often 53.6 µM), hits mostly inhibitors; Drosophila S2 Gal4-VP16 UAS-luciferase, luminescence, 20 h;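 further: Gal4-VP16 expression switched on by copper sulfate through the metallothionein promoter; nearly all actives have a fitted effect of over 50% in size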
A number is an active result; - = inactive; ? = inconclusive; . = not tested or not shown; [ ] = dose if it differs, or a comment. Sampled rows, rich in hits. Any-hit rate of the full collection: about 19%. The call rests on the fitted dose curve; in most records, active means well fitted curve in the direction sought with a large enough effect; inconclusive means small, poorly fitted or top-dose-only effect, or another doubt; inactive means no such curve, though single readings can be large; an effect the other way counts as inactive or inconclusive.

SMILES	TDP1 cell noCPT	DT40 TDP1 CPT	TDP1 inh	RORgamma inh	VP16 counter
Cc1nn(-c2ccccc2)c(C)c1/C=N/NC(=O)c1ccc(F)cc1	-	-	.	.	.
COc1ccc(CCNC(=O)COc2ccc(S(=O)(=O)NC3CCCCC3)cc2Cl)cc1OC	16µM	23µM	-	-	-
COc1cc(-c2ccc(NC(C)=O)c(OC)c2)ccc1NC(C)=O	-	-	.	-	-
CCOC(=O)c1ccc(NC(=O)C(=O)NCc2ccncc2)cc1	-	-	-	-	-[0.365 µM]
Cc1cccc(NC(=O)CN2C(=O)S/C(=C\c3ccc(-c4cccc(C(=O)O)c4C)o3)C2=O)c1	-	-	25µM	-	-
CCOC(=O)C1(CCOc2ccccc2)CCN(CCCn2cccn2)CC1	?	?	.	-	-
S=C1NC2=C(CCC/C2=C\c2ccc(Cl)cc2)C(c2ccc(Cl)cc2)N1 (stereo not given)	23µM	?	-	-	?
O=C(NC1=NCCS1)c1ccccc1OCc1ccc(F)cc1	-	-	-	?	-
CNC(=O)C(=O)Nc1c(O)c2ccccc2[nH]c1=O	?	-	-	-	-
COc1ccc(N2CC(O)=C(c3nc(-c4ccc(F)cc4)cs3)C2=N)cc1	-	-	-	-	-
COc1ccc(Br)cc1CNC(=O)CCCn1c(=O)c2cccn2c2ccccc21	23µM	?	-	.	.
CCc1c(C)nc2ncnn2c1N1CCC(C(=O)N2CCN(c3ccccc3)CC2)CC1	.	.	-	-	-
O=C(c1cccn1-c1nnc(N2CCCC2)s1)N1CCN(c2ccc(F)cc2)CC1	18.4µM	16.4µM	-	.	.
COc1ccc(-n2ncc3c(SCC(=O)N4CCN(c5ccccc5OC)CC4)ncnc32)cc1	20.6µM	?	-	-	-
CC(C)(C)c1ccc(CN(Cc2ccco2)Cc2nnnn2C2CCCC2)cc1	15µM	21µM	-	-	2.8µM
Cc1ccc(CN(C)C(=O)C2CCC(=O)N(C3CCCCCC3)C2)cc1 (stereo not given)	-	-	-	-	-
CCOc1ccc(OCCOCCn2c(-c3ccc(Cl)cc3)nc3ccccc3c2=O)cc1	?	-	.	.	.
O=C(/C=C/c1cccnc1)c1cc(F)ccc1O	21µM	?	-	-	?
CCCCN(CCCNC(=O)c1cc(Nc2ccc(OC)cc2)nc2ccccc12)Cc1ccccc1	16µM	21µM	-	.	.
CC(C)Cn1c(N)c(C(=O)NCCN2CCOCC2)c2nc3ccccc3nc21	18µM	?	-	-	-
COc1ccc(-c2cn3c(n2)sc2cc(C(=O)Nc4c(C)cccc4C)ccc23)cc1	9.2µM	13µM	-	.	.
COc1ccc(C2(CNC(=O)c3ccccc3)CCCC2)cc1OC	?	-	-	?	-
COc1ccc(Br)cc1/C=N/NC(=O)C[n+]1ccccc1	13µM	18.4µM	.	-	-
Cc1nnc(C)c2c(C)n(Cc3ccc4c(c3)OCO4)c(C)c12	16µM	13µM	-	-	-
N#Cc1c(N)[nH]c2ccc(Sc3ccccc3)cc12	0.731µM	0.731µM	.	.	.
SMILES	TDP1 cell noCPT	DT40 TDP1 CPT	TDP1 inh	RORgamma inh	VP16 counter
O=C(NC(Nc1cc(C(F)(F)F)ccc1Cl)C(=O)c1ccccc1)c1ccccc1 (stereo not given)	21µM	?	-	-	-
COc1ccc(N=Cc2nc(-c3ccccc3)oc2OC(C)=O)cc1	13µM	?	-	?	-
Cc1ccc(C)c(N2CCN(CC3CCCCC3)CC2)c1	?	?	.	-	-
COc1cc(-c2cnc3c(NC(C)=O)cc(-c4ccccc4CN(C)C)cn23)cc(OC)c1OC	18µM	23µM	.	.	.
COc1cc(C2c3[nH]c4ccccc4c3CC3COC(=O)N32)cc(OC)c1O (stereo not given)	0.29µM	0.29µM	.	.	.
C[C@H](NC(=O)c1nc[nH]c1C(=O)N[C@@H](Cc1ccccc1)C(=O)OC(C)(C)C)C(=O)OCc1ccccc1	18.4µM	?	.	7.94µM	?
CCOc1ccc(-c2ccc(SCc3ccccn3)nn2)cc1	23.1µM	?	-	?	-
CC(C)NC(=O)CN(Cc1ccc2c(c1)OCO2)C(=O)CCC(=O)Nc1ccccn1	-	-	-	-	-
Cc1ccccc1Oc1ccc2c(c1)[C@@H]1C[C@H](N(C)C(=O)c3cccnc3)[C@H]([C@H](C)O)C(=O)N1CC2	?	-	.	.	.
CNC(=O)[C@]1(C)C[C@H]1[C@H](NC(=O)[C@]1(C)C[C@H]1[C@H](NC(=O)[C@]1(C)C[C@H]1[C@H](NC(=O)[C@]1(C)C[C@H]1[C@H](NC(=O)OCc1ccccc1)c1ccccc1)c1ccccc1)c1ccccc1)c1ccccc1	.	.	-	-	-
CCCC(=O)N1CCN(c2ccc(NC(=O)C(C)(C)C)cc2Cl)CC1	?	20.6µM	-	-	-
Cc1cccc(N2CCN(C(=O)c3ccncc3)CC2C)c1 (stereo not given)	-	-	-	-	-
O=C(COC(=O)c1ccc(Cl)nc1)NCc1ccco1	-	-	-	-	-
Cc1ccc(OCc2nnc(SCC(=O)c3ccccc3)n2Cc2ccco2)cc1	18µM	23µM	-	-	-
COc1cccc(NC(=O)N2CCN(c3cccc(C)c3C)CC2)c1	?	-	-	?	?
CN(Cc1ccc(F)cc1)C(=O)c1cccc(S(=O)(=O)N2CCN(Cc3ccccc3)CC2)c1	13µM	21µM	-	.	.
COc1cccc(OCCOc2ccc(/C=C3/SC(=S)NC3=O)cc2)c1	-	-	.	?	?
O=C(Nc1ccccc1Cl)c1cc(S(=O)(=O)N2CCC3(CC2)OCCO3)ccc1F	?	?	-	.	.
O=C(C(=O)N1CCOCC1)c1cn(CC(=O)N2CCCCC2)c2ccccc12	-	-	-	-	-
CCOc1ccc(CCNC(=O)C2CCN(C(=O)N3CC(CC)Oc4ccc(C)cc43)CC2)cc1 (stereo not given)	?	?	-	.	.
Cc1ccc(C)c(NC(=O)CN(C)C(C)C(=O)N2CCCC2)c1 (stereo not given)	-	-	-	.	.
COCCN(C(=O)c1cc(-c2ccc(F)cc2)nc2ccccc12)c1c(N)n(CC(C)C)c(=O)[nH]c1=O	-	-	.	.	.
CCOc1ccccc1/C=C/c1onc(C)c1S(=O)(=O)N1CCC(C(=O)N(CC)CC)CC1	16µM	15µM	-	-	-
O=C(Nc1c(-c2ccccc2)[nH][nH]c1=O)c1cnccn1	-	-	.	.	.
COc1ccc2cc(-c3cc(C(=O)OCC(=O)Nc4c(C)n(C)n(-c5ccccc5)c4=O)c4ccccc4n3)ccc2c1	10.3µM	13µM	-	7.08µM	?
Cc1cc(SCC#N)n2nc(C)c(-c3ccccc3)c2n1	-	-	-	1.3µM	2.5µM
CS(=O)(=O)N(CC(=O)Nc1ccccc1C(=O)NCc1ccco1)c1ccccc1F	-	-	-	-	-
